Measured values reported in the supplement of paper PMC11417369.
Over roughly 25,000 sequences, “ln(normalized median fluorescence intensity)” has its median near 9.3; the highest 2% begin near 10. For the sample, the highest values were picked, then their nearest neighbours and some sequences at random.

The sequences below were run on PF3D7_0420300 AP2 domain 1 (GST-tagged) (assay: gcPBM binding intensity (ln(normalized median fluorescence intensity)); higher = stronger DNA binding).
Method in brief: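 For binding intensity, the highest Masliner-normalised natural-log median intensity across replicate spots of either probe orientation was taken. Protein bound to the array was stained with Alexa488 anti-GST antibody and scanned at 488 nm. The protein, GST-tagged P. falciparum DNA-binding domains from E. coli at about 25 μg on average, had been applied for 1 h to an Agilent 4 × 180k array of primer-extended double-stranded 36-bp intergenic genomic probes and negative controls.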

Sequence	gcPBM binding intensity (ln)
CAAACATTTTAATGTACACACACCCACAGACAAACA [CACACA_site5522]	9.78
ACTTGTAAGAAACACACACACACACCGATATATATA [CACACA_site4594]	10.4
ATTATAAACCATAATTAACACACAAAATAAGTTACA [CACACA_site9057]	9.75
TTTCGATTAAAAATTGTACAATATAAGGAGCACACA [GTGCAC_negctrl_site476]	9.31
TTGTTCCACAAAAATTTAGTCAAAAAAAAATAAAAA [TGCATGCA_negctrl_site546]	8.79
TATATAAAAAATTCAATACACACCATATATAAATAT [CACACA_site3987]	9.66
TACACAAATATATACATACACACATATATACGCATA [CACACA_site394]	9.79
TATATTTATTATAATTGTACATAAAATAAACTAAGA [XGTACX_site4318]	9.19
CATATTTTTTCTTAAACACACACATATATATATATA [CACACA_site8920]	9.61
ATTATATAATTGTCTTCACACACACCGATATATATA [CACACA_site8883]	9.93
AAAAAAAAAAAAAAAACACACATACATACATACATA [CACACA_site6125]	9.61
GATAGAAAAAAATAATGTACACACACATATATGTTT [XGTACX_site392]	9.72
TAAATAAATAAAAAAACACACATATATATATATATA [CACACA_site4029]	9.51
TAAATAAATTTATACACACACACACCCATATATATA [CACACA_site849]	10.2
TAGTATAATATGAACACACACACACCCACAAAAAAA [CACACA_site2009]	10
AAGCATACATCAAGCACACACACACCCACACCCACA [CACACA_site372]	10.1
TAAATATATTTATACACACACACCAAAGCAATAGAT [CACACA_site7393]	10.3
AAATTTACAATACATTGTACATATTAATAATATTCC [XGTACX_site3646]	9.17
TATTTTATTATACCAAGTACAAAATTTAAATATGAA [XGTACX_site5478]	8.99
CTTTTTTTAATGATAACACACATGTTGTGCATAGAC [CACACA_site3270]	9.32
AACTAATAAAAAAAAAAAACATTAAACAGGACAAAT [XGTACX_negctrl_site287]	9.78
TTTATTAAGAAACACACACACACACCCAAAATAAAA [CACACA_site242]	10
CACTAAAATAGACACACACACACACGGATATAAATA [CACACA_site7873]	10.3

Sequence	gcPBM binding intensity (ln)
AAAAAAAAAAAACACACACACATATATATATATATA [CACACA_site732]	9.75
CATGCAAAAAATTCCACACACACACCCACATATAAA [CACACA_site1229]	9.92
TCTTTTTTTACTTTCTTTTTTTTTTTTTTTTTTTTT [XGTACX_negctrl_site610]	9.11
TTAAACTTGAAACACACACACACACCCATATAAAAA [CACACA_site758]	10.1
TGTAGTCTGGAGAAAAGTACATAGTATCTGGTAACA [XGTACX_site4940]	9.2
TTTTTATGTAGAATTTTTTTATTTTTTCAAAATGGA [CACACA_negctrl_site166]	8.69
AGCATCATTTTACACACATGCAAATGTAAAATAGGA [TGCATGCA_site460]	9.43
AAGAGAAATGGGCACACACACACATATTATATATAT [CACACA_site1531]	10.1
CAACAAAAGAAACACACACACACAAACACAAAAAAA [CACACA_site3389]	10
CAAGCACCCAGACACACACACACACCCACACCCACA [CACACA_site369]	10.2
CCCGAACAAACAAATAAACACACAAAAAAAAATATA [CACACA_site8540]	9.63
AATATAAGGATATATACACACATAAATACATACATA [CACACA_site7859]	9.89
TTAAGATAGCAAATATGTACACATTTGTAAAATAAA [XGTACX_site4837]	9.25
TACAACCTTTAGACAAGTACAAGAATTATATGTGGC [XGTACX_site4581]	9.4
ACATATTATAGGAATACACACAAAAACTTATCGGTA [CACACA_site7587]	9.87
CATATACATACACATACACACATACACCCATACACA [CACACA_site8514]	9.77
TGAAAAGATAAAAAAAGTACACACACACATATATAT [XGTACX_site6504]	10.2
ATAAATAAGATACGTACACACATATACAAAATATAC [CACACA_site3661]	9.95
AAAAAATATATATATATATATATGTAATATTTTTTT [XGTACX_negctrl_site439]	9.07
ATTATTACTATATGTGTACACATCAACTGGTTTGAT [CACACA_site5563]	9.39
ATAAATAAATAAATAAATAAATATACATATACATAT [CACACA_negctrl_site205]	9.39
TATATATATATATATACACACATATATATATTTATA [CACACA_site627]	9.39
AGCTCTTGTCATTTTGCACACACACCCGTATAGGTT [CACACA_site3056]	10

Sequence	gcPBM binding intensity (ln)
ACAATAAACATATATACACACACAAAAAAAAAAACA [CACACA_site8033]	10.3
TTAATACCCGGACACACACACACAAAATAAAATACA [CACACA_site4296]	10.2
TTTATATTATAATATAATAATGATCTTAATTTTTTT [XGTACX_negctrl_site100]	8.91
CTTATTATTATATGGGTGCTCATATTTTTCTTTTTT [GTGCAC_site9723]	9.4
AAAAATAAAAATTGCACACTAAAAAATTACGCACGA [CACACA_site3418]	9.59
ACTTGACACGGACACACACACATATATAAAAAAAAA [CACACA_site4576]	9.87
TAGATATATAGACACACACACATTAATACCTATATT [CACACA_site7605]	10.1
AATGAAAATAAATTAACACACAATTTTAATATTGTT [CACACA_site1306]	9.32
AAAAAAAAAAAAAACACACACATACACCCAAAAATG [CACACA_site4223]	9.84
TATGAACACAGACACACACACAAAAAAAAAAAAAAA [CACACA_site7037]	9.27
AATATATACATATATACACACACATATATATATATA [CACACA_site8907]	9.75
TTTTTTTTTTTTAATTAACACACATAAATATATATA [CACACA_site9077]	9.11
CGCACAGACGGACACACACACACATATATATATATA [CACACA_site5249]	10.1
AAAAAAAATAGACACACACACATACACATAAATATA [CACACA_site7742]	10.1
GCAAAATAAAGAAGCACACAAAAATGAAATATATAT [CACACA_site3651]	9.59
AAAAAAAAAAAAAACATACACACAAATATATACATA [CACACA_site4010]	9.67
ATATAATTATAAAATAAACACACATATATATTTATA [CACACA_site8039]	9.48
ATATATGCATATATATGTACATATATATATATATAT [XGTACX_site7403]	9.22
ATGGTAGTGATTAAAAGTACACGTAATTGTAAAAAT [XGTACX_site387]	9.45
GGGAGAAATTTATACATACACACATATATATATTAT [CACACA_site4039]	9.62
TATTTTTATATAATGTGTACTTATACCTTATTTTTT [XGTACX_site1658]	9.3
TTCATAAGAAGGAACTGTACATATTTTTCATTTTTT [XGTACX_site6770]	9.15
ATAATTTGGAAACACACACACACACCCACATATATA [CACACA_site2286]	10.3

Sequence	gcPBM binding intensity (ln)
TATAGTTCTTCTATTTGTACATATATTATTATTTAA [XGTACX_site895]	9.26
ATATAAATAATATAAATACACACTAAAAAAAATATA [CACACA_site542]	9.69
AGTATACATATATATACACACACACCGATATATATA [CACACA_site8357]	10.1
GATAATTACGGACACACACACACACGCACAACTAAA [CACACA_site7254]	10.3
GAGAGTAAAACAAATATACACACCATAAAGTTATAA [CACACA_site1686]	9.49
AATATGTGAATATAATCACACACAATACGGAAACAC [CACACA_site8875]	10.1
TACATACATAAACACACACACACATATATATATATA [CACACA_site8953]	10.1
AGATATTTATTGAGTGCATGTTATAAAGGGAAAAAA [TGCATGCA_site88]	9.32
AAAAGAAAAAGAAAAACACACATAAATATAAATATA [CACACA_site1879]	9.59
CAAGCACACGGACACACACACACACGCGCACGCACA [CACACA_site6307]	10.2
AAAAAAAAAAGACACACACACATATAAATATAAATA [CACACA_site6899]	10.2
TAAAAAAAAACAGAAACACACATTATTCATATATAT [CACACA_site2049]	9.77
ATGCATATATTTATGTGTACATATATTTGTAGGGGG [XGTACX_site6063]	10.7
AACAGATAAAAGGGTACACACATATATACAAGTACA [CACACA_site7959]	9.9
ACCATATAAATAAACACACACACACCGATATATATA [CACACA_site5310]	10.1
ATCATATGTATGCATACACACAAAAAGTTATTTATA [CACACA_site6325]	9.37
ATATAATATGTTGAATGTACTTAAAAAAATGTATCT [XGTACX_site5385]	9.21
TATATATATATACCTTGTACTTACATTCGCATATAA [XGTACX_site2466]	9.32
TATAAATATATATACACACACACATTAATACATATA [CACACA_site3488]	10.2
TATATACACAAACACACACACACATACACCCACATA [CACACA_site8504]	10.3
